Source: PubChem BioAssay AID1159580 (chemical genetic matrix, 2015)
Among all 5,500 compounds or so, about 2,000 (36%) were called active. About 18% were inconclusive and are not listed. Rule as the data show it: active = normalized growth mostly below about 0.91 (no sharp cut-off); inconclusive = no clear call, values can overlap the other calls; inactive = mostly above about 0.92. Some of the results follow.

Experiment: chemical genetic growth profiling, strain panel (AID 1159580);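 also: tested at 20 µM; growth read once vehicle control cultures reached saturation at 30 °C; 1 = growth at the plate median or of vehicle wells; lower values mean less growth of the strain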
Conditions: S. cerevisiae deletion strains, growth OD

Measured: normalized growth

CC(=O)c1ccc2c(c1)N(CCCN(C)C)c1ccccc1S2
inactive: locus YAL021C, strain ccr4, hits give low values 0.962 | locus YAL026C, strain drs2, hits give low values 0.981 | locus YAL030W, strain snc1, hits give low values 1 | locus YBL061C, strain skt5, hits give low values 0.992 | locus YBR009C, strain hhf1, hits give low values 1 | locus YBR023C, strain chs3, hits give low values 1.01 | locus YBR171W, strain sec66, hits give low values 0.988 | locus YBR231C, strain swc5, hits give low values 0.994 | locus YBR279W, strain paf1, hits give low values 0.988 | locus YCL011C, strain gbp2, hits give low values 0.976 | locus YCL016C, strain dcc1, hits give low values 0.995 | locus YCL061C, strain MRC1, hits give low values 0.983 | locus YCL069W, strain vba3, hits give low values 0.988 | locus YCR088W, strain abp1, hits give low values 0.978 | locus YDL005C, strain med2, hits give low values 0.989 | locus YDL040C, strain nat1, hits give low values 0.99 | locus YDR001C, strain nth1, hits give low values 0.983 | locus YDR069C, strain doa4, hits give low values 0.99 | locus YDR137W, strain rgp1, hits give low values 1.09 | locus YDR159W, strain sac3, hits give low values 1.01 | locus YDR195W, strain ref2 1 | locus YDR297W, strain sur2, hits give low values 0.984 | locus YDR334W, strain swr1, hits give low values 0.959 | locus YDR335W, strain msn5, hits give low values 0.968 | locus YDR392W, strain spt3, hits give low values 0.994 | locus YEL003W, strain gim4, hits give low values 0.986 | locus YEL037C, strain rad23, hits give low values 0.939 | locus YEL061C, strain CIN8 (second series), hits give low values 0.984 | locus YER015W, strain faa2, hits give low values 0.98 | locus YER016W, strain bim1, hits give low values 0.989 | locus YER111C, strain swi4, hits give low values 0.994 | locus YER155C, strain BEM2 (second series), hits give low values 0.995 | locus YFR010W, strain ubp6, hits give low values 0.974 | locus YGL167C, strain pmr1, hits give low values 0.987 | locus YGL173C, strain kem1, hits give low values 0.973 | locus YGL227W, strain vid30, hits give low values 0.991 | locus YGL240W, strain doc1, hits give low values 1 | locus YGL253W, strain hxk2, hits give low values 0.993 | locus YHR013C, strain ard1, hits give low values 0.947 | locus YHR027C, strain rpn1, hits give low values 0.986 | locus YHR030C, strain SLT2, hits give low values 0.966 | locus YHR079C, strain IRE1, hits give low values 0.963 | locus YHR142W, strain chs7, hits give low values 0.943 | locus YJL092W, strain hpr5, hits give low values 0.934 | locus YJL095W, strain BCK1 (second series), hits give low values 1 | locus YJL095W, strain BCK1, hits give low values 1 | locus YJL115W, strain asf1, hits give low values 0.974 | locus YJL129C, strain trk1, hits give low values 0.981 | locus YJL154C, strain vps35, hits give low values 0.987 | locus YJL164C, strain tpk1, hits give low values 0.99 | locus YJL166W, strain qcr8, hits give low values 0.997 | locus YJL187C, strain SWE1, hits give low values 0.998 | locus YJR066W, strain TOR1, hits give low values 0.923 | locus YKL160W, strain elf1, hits give low values 0.976 | locus YKR026C, strain gcn3, hits give low values 0.979 | locus YKR091W, strain srl3, hits give low values 0.992 | locus YLL001W, strain dnm1, hits give low values 0.973 | locus YLL026W, hits give low values 0.996 | locus YLL041C, strain sdh2, hits give low values 0.98 | locus YLR027C, strain aat2, hits give low values 0.995 | locus YLR113W, strain HOG1, hits give low values 0.995 | locus YLR221C, strain rsa3, hits give low values 0.979 | locus YLR258W, strain gsy2, hits give low values 0.995 | locus YLR262C, strain YPT6 (second series), hits give low values 1.06 | locus YLR320W, strain mms22, hits give low values 1.01 | locus YLR342W, strain FKS1, hits give low values 0.99 | locus YLR357W, strain rsc2, hits give low values 1.01 | locus YLR370C, strain arc18, hits give low values 0.984 | locus YLR384C, strain iki3, hits give low values 0.987 | locus YML120C, strain ndi1, hits give low values 0.969 | locus YMR058W, strain fet3, hits give low values 0.967 | locus YMR125W, strain sto1, hits give low values 1.02 | locus YMR129W, hits give low values 0.991 | locus YMR205C, strain PFK2, hits give low values 1.02 | locus YMR231W, strain pep5, hits give low values 0.996 | locus YNL071W, strain lat1, hits give low values 0.995 | locus YNL183C, strain NPR1, hits give low values 0.947 | locus YNL209W, strain ssb2, hits give low values 0.99 | locus YNL248C, strain rpa49, hits give low values 0.956 | locus YNL322C, strain KRE1 (second series), hits give low values 0.987 | locus YNR049C, strain mso1, hits give low values 0.989 | locus YOR001W, strain rrp6, hits give low values 0.975 | locus YOR070C, strain gyp1, hits give low values 0.992 | locus YOR080W, strain dia2, hits give low values 0.983 | locus YOR083W, strain WHI5, hits give low values 0.971 | locus YOR106W, strain vam3, hits give low values 0.972 | locus YOR231W, strain MKK1, hits give low values 0.972 | locus YOR265W, strain rbl2, hits give low values 0.995 | locus YOR270C, strain vph1, hits give low values 0.958 | locus YOR290C, strain snf2, hits give low values 1.02 | locus YPL051W, strain arl3, hits give low values 0.994 | locus YPL078C, strain atp4, hits give low values 1 | locus YPL106C, strain sse1, hits give low values 0.973 | locus YPL240C, strain hsp82, hits give low values 0.997 | locus YPL256C, strain CLN2, hits give low values 0.954
